Measurements taken from PubChem BioAssay AID1159580 (chemical genetic matrix, 2015).
The whole screen tested about 5,500 compounds, of which about 2,000 (36%) were called active. About 18% were inconclusive and are not listed. Rule as the data show it: active = normalized growth mostly below about 0.91 (no sharp cut-off); inconclusive = no clear call, values can overlap the other calls; inactive = mostly above about 0.92. The list shows a part of the results.

Test: chemical genetic growth profiling, strain panel (AID 1159580);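 also: tested at 20 µM; growth read once vehicle control cultures reached saturation at 30 °C; 1 = growth at the plate median or of vehicle wells; lower values mean less growth of the strain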
Settings: growth OD

Measured: normalized growth

COc1ccc2c(c1OC)C(=O)O[C@@H]2[C@H]1c2cc3c(cc2CCN1C)OCO3
inactive: S. cerevisiae deletion strains, locus YJR075W, strain HOC1, active compounds read low 1.02 | S. cerevisiae deletion strains, locus YKL009W, strain mrt4, active compounds read low 1.03 | S. cerevisiae deletion strains, locus YKL068W, active compounds read low 1.02 | S. cerevisiae deletion strains, locus YKL085W, strain MDH1 (second series), active compounds read low 1.04 | S. cerevisiae deletion strains, locus YKL085W, strain MDH1, active compounds read low 1.04 | S. cerevisiae deletion strains, locus YKL160W, strain elf1, active compounds read low 0.974 | S. cerevisiae deletion strains, locus YKL190W, strain CNB1, active compounds read low 1.02 | S. cerevisiae deletion strains, locus YKR001C, strain vps1, active compounds read low 1.03 | S. cerevisiae deletion strains, locus YKR026C, strain gcn3, active compounds read low 0.998 | S. cerevisiae deletion strains, locus YKR091W, strain srl3, active compounds read low 0.997 | S. cerevisiae deletion strains, locus YLL001W, strain dnm1, active compounds read low 0.994 | S. cerevisiae deletion strains, locus YLL026W, active compounds read low 0.992 | S. cerevisiae deletion strains, locus YLL041C, strain sdh2, active compounds read low 1 | S. cerevisiae deletion strains, locus YLR027C, strain aat2, active compounds read low 0.996 | S. cerevisiae deletion strains, locus YLR039C, strain RIC1, active compounds read low 1.07 | S. cerevisiae deletion strains, locus YLR058C, strain SHM2, active compounds read low 1.02 | S. cerevisiae deletion strains, locus YLR102C, strain apc9, active compounds read low 1.01 | S. cerevisiae deletion strains, locus YLR113W, strain HOG1, active compounds read low 0.991 | S. cerevisiae deletion strains, locus YLR221C, strain rsa3, active compounds read low 0.983 | S. cerevisiae deletion strains, locus YLR258W, strain gsy2, active compounds read low 0.988 | S. cerevisiae deletion strains, locus YLR262C, strain YPT6 (second series), active compounds read low 0.98 | S. cerevisiae deletion strains, locus YLR262C, strain YPT6, active compounds read low 1.04 | S. cerevisiae deletion strains, locus YLR268W, strain sec22, active compounds read low 1.01 | S. cerevisiae deletion strains, locus YLR320W, strain mms22, active compounds read low 0.967 | S. cerevisiae deletion strains, locus YLR330W, strain CHS5, active compounds read low 1.02 | S. cerevisiae deletion strains, locus YLR342W, strain FKS1 (second series), active compounds read low 1.06 | S. cerevisiae deletion strains, locus YLR342W, strain FKS1, active compounds read low 0.984 | S. cerevisiae deletion strains, locus YLR357W, strain rsc2, active compounds read low 0.998 | S. cerevisiae deletion strains, locus YLR370C, strain arc18, active compounds read low 1 | S. cerevisiae deletion strains, locus YLR371W, strain rom2, active compounds read low 1.02 | S. cerevisiae deletion strains, locus YLR384C, strain iki3, active compounds read low 0.983 | S. cerevisiae deletion strains, locus YLR418C, strain cdc73, active compounds read low 1.02 | S. cerevisiae deletion strains, locus YML016C, strain PPZ1, active compounds read low 1.01 | S. cerevisiae deletion strains, locus YML032C, strain rad52, active compounds read low 1.03 | S. cerevisiae deletion strains, locus YML120C, strain ndi1, active compounds read low 0.985 | S. cerevisiae deletion strains, locus YML124C, strain tub3, active compounds read low 1.02 | S. cerevisiae deletion strains, locus YMR058W, strain fet3, active compounds read low 0.998 | S. cerevisiae deletion strains, locus YMR078C, strain ctf18, active compounds read low 1.03 | S. cerevisiae deletion strains, locus YMR125W, strain sto1, active compounds read low 0.988 | S. cerevisiae deletion strains, locus YMR129W, active compounds read low 1 | S. cerevisiae deletion strains, locus YMR205C, strain PFK2, active compounds read low 0.971 | S. cerevisiae deletion strains, locus YMR223W, strain ubp8, active compounds read low 1.03 | S. cerevisiae deletion strains, locus YMR231W, strain pep5, active compounds read low 0.993 | S. cerevisiae deletion strains, locus YMR263W, strain SAP30, active compounds read low 1.01 | S. cerevisiae deletion strains, locus YMR307W, strain GAS1, active compounds read low 1.09 | S. cerevisiae deletion strains, locus YNL067W, strain RPL9B, active compounds read low 1.01 | S. cerevisiae deletion strains, locus YNL071W, strain lat1, active compounds read low 0.997 | S. cerevisiae deletion strains, locus YNL128W, strain TEP1, active compounds read low 1.02 | S. cerevisiae deletion strains, locus YNL153C, strain GIM3, active compounds read low 1.01 | S. cerevisiae deletion strains, locus YNL183C, strain NPR1, active compounds read low 0.953 | S. cerevisiae deletion strains, locus YNL209W, strain ssb2, active compounds read low 0.993 | S. cerevisiae deletion strains, locus YNL233W, strain BNI4, active compounds read low 1.02 | S. cerevisiae deletion strains, locus YNL248C, strain rpa49, active compounds read low 0.999 | S. cerevisiae deletion strains, locus YNL250W, strain rad50, active compounds read low 1.02 | S. cerevisiae deletion strains, locus YNL271C, strain bni1, active compounds read low 1.01 | S. cerevisiae deletion strains, locus YNL298W, strain CLA4, active compounds read low 1.03 | S. cerevisiae deletion strains, locus YNL307C, strain MCK1, active compounds read low 1.02 | S. cerevisiae deletion strains, locus YNL322C, strain KRE1 (second series), active compounds read low 0.99 | S. cerevisiae deletion strains, locus YNL322C, strain KRE1, active compounds read low 1.01 | S. cerevisiae deletion strains, locus YNR049C, strain mso1, active compounds read low 0.996 | S. cerevisiae deletion strains, locus YNR052C, strain pop2, active compounds read low 1.02 | S. cerevisiae deletion strains, locus YOL006C, strain TOP1, active compounds read low 1.04 | S. cerevisiae deletion strains, locus YOL012C, strain htz1 1.03 | S. cerevisiae deletion strains, locus YOL147C, strain pex11, active compounds read low 1.02 | S. cerevisiae deletion strains, locus YOR001W, strain rrp6, active compounds read low 0.998 | S. cerevisiae deletion strains, locus YOR061W, strain CKA2, active compounds read low 1.02 | S. cerevisiae deletion strains, locus YOR069W, strain VPS5, active compounds read low 1.02 | S. cerevisiae deletion strains, locus YOR070C, strain gyp1, active compounds read low 0.984 | S. cerevisiae deletion strains, locus YOR080W, strain dia2, active compounds read low 0.987 | S. cerevisiae deletion strains, locus YOR083W, strain WHI5, active compounds read low 0.985 | S. cerevisiae deletion strains, locus YOR106W, strain vam3, active compounds read low 0.972 | S. cerevisiae deletion strains, locus YOR136W, strain idh2, active compounds read low 1.02 | S. cerevisiae deletion strains, locus YOR144C, strain elg1, active compounds read low 1.02 | S. cerevisiae deletion strains, locus YOR184W, strain ser1, active compounds read low 1.04 | S. cerevisiae deletion strains, locus YOR231W, strain MKK1, active compounds read low 0.994 | S. cerevisiae deletion strains, locus YOR265W, strain rbl2, active compounds read low 0.996 | S. cerevisiae deletion strains, locus YOR270C, strain vph1, active compounds read low 1.01 | S. cerevisiae deletion strains, locus YOR290C, strain snf2, active compounds read low 0.989 | S. cerevisiae deletion strains, locus YOR316C, strain cot1, active compounds read low 1.02 | S. cerevisiae deletion strains, locus YPL051W, strain arl3, active compounds read low 0.976 | S. cerevisiae deletion strains, locus YPL055C, strain LGE1, active compounds read low 1.03 | S. cerevisiae deletion strains, locus YPL078C, strain atp4, active compounds read low 1 | S. cerevisiae deletion strains, locus YPL106C, strain sse1, active compounds read low 0.976 | S. cerevisiae deletion strains, locus YPL240C, strain hsp82, active compounds read low 0.995 | S. cerevisiae deletion strains, locus YPL241C, strain CIN2, active compounds read low 1.01 | S. cerevisiae deletion strains, locus YPL256C, strain CLN2, active compounds read low 0.971 | S. cerevisiae deletion strains, locus YPR119W, strain clb2, active compounds read low 1.02 | S. cerevisiae deletion strains, locus YPR141C, strain kar3, active compounds read low 1.03 | S. cerevisiae deletion strains, locus YPR163C, strain tif3, active compounds read low 1.03 | S. cerevisiae deletion strains, locus YPR167C, strain met16, active compounds read low 1.02 | S. cerevisiae deletion strains, strain wtn01, active compounds read low 1.02 | S. cerevisiae strains, strain wild type, active compounds read low 1.01
